In all, about 290,000 compounds went through this assay and about 3,500 (1.2%) were called active. This excerpt belongs to a sample that is enriched for actives. A number with no mark means an inactive call.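 The calls were made as follows: active = inhibition above the campaign mean inhibition over all tested compounds plus 3 SD (cut at about 28% in these data); inactive = the rest.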
Test system: M18 aspartyl aminopeptidase (Plasmodium falciparum 3D7)
Test: PfM18AAP inhibitors, malaria aminopeptidase, primary screen, biochemical, QFRET, recombinant enzyme (AID 1822);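 also: 0% = plate median of test compound wells and 100% = 2 mM ZnCl2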
Settings: H-Glu-NHMec fluorogenic cleavage, at 7.35 µM, hits give high values

Row | SMILES | inhibition
1 | COc1ccc(C(=O)NCc2nnc(SCC(=O)NC3=NCCS3)n2C)cc1 | -2.4%
2 | CC(C)Cn1c(N2CCN(C(=O)/C=C/c3ccccc3)CC2)nc2ccccc21 | 2%
3 | ONC(=Nc1ccccc1)c1ccccc1Cl | 40.1% (active)
4 | NS(=O)(=O)c1ccc(NC(=S)N2CCCC2)cc1 | 0.47%
5 | O=C(CSC(=S)N1CCOCC1)c1cc(Br)cc(Br)c1O | 44.3% (active)
6 | Cc1ccc(NC(=O)Nc2cccc(C(F)(F)F)c2)nc1 | -4.58%
7 | CCSc1nc2sc3c(c2c(=O)[nH]1)CC(C)(C)OC3 | -5.01%
8 | Cc1ccc(-n2c(C)cc(/C=C(\C#N)C(=O)NCC3CCCO3)c2C)cc1 (stereo not drawn) | -10.2%
9 | Cc1ccc(-n2c(N)c(C(=O)N3CCOCC3)sc2=S)c(C)c1 | 4.98%
10 | CCC(C)Sc1nc2c(cnn2-c2ccc(F)cc2)c(=O)[nH]1 (stereo not drawn) | 1.81%
11 | COc1ccc(C(=O)N2CCCN(C)CC2)c(OC)c1 | -1.62%
12 | O=C(CN1C(=O)c2cccnc2Oc2ccc(Cl)cc21)Nc1ccc(F)cc1 | -4.17%
13 | O=C(NC1CC1)c1ccc2c(c1)NC(=O)c1ccccc1S2 | -6.63%
14 | O=C(Nc1ccccc1)Nc1nc2ccccc2s1 | -14.5%
15 | Cc1nc2sc(C(c3ccco3)N3CCC4(CC3)OCCO4)c(O)n2n1 (stereo not drawn) | 0.84%
16 | CSc1ccc(S(=O)(=O)N2CCC(C(=O)NCCc3ccccc3)CC2)cc1 | 0.01%
17 | COc1ccc(S(=O)(=O)N2CCC(C(=O)NCCC(=O)NCc3cccc(OC)c3)CC2)cc1 | -4.58%
18 | Oc1ccc(/C=N/NC2=NCCCCC2)c(O)c1 | 40.1% (active)
19 | Cc1nc2ccccc2c(=O)n1Cc1ccc([N+](=O)[O-])cc1 | -5.86%
20 | COc1cc(C(=S)N2CCOCC2)cc(OC)c1OC(=O)c1cc([N+](=O)[O-])cc([N+](=O)[O-])c1 | 8.8%
21 | CC(=O)N1c2ccc(S(=O)(=O)N3CCC(C(=O)N4CCN(c5ccccc5)CC4)CC3)cc2CC1C (stereo not drawn) | 5.96%
22 | Cc1cc(=O)[nH]c(SCC(N)=O)c1C#N | 6.8%
23 | CCCc1cc(=O)n2[nH]c(C)c(-c3ccc(Cl)cc3)c2n1 | -3.86%
24 | COC(=O)NNC1=CC(=O)CC(C)(C)C1 | 9.27%

Row | SMILES | inhibition
25 | Cc1cccc(-n2c(N)c(C(=O)N3CCN(C)CC3)sc2=S)c1 | 13.6%
26 | Oc1c(Cl)cc(Cl)cc1/C=N/c1ncn[nH]1 | 45.4% (active)
27 | O=C(CO/N=C/c1ccccc1OC(F)F)NC1CCCC1 | 3.38%
28 | Cc1ccc(S(=O)(=O)N2CCCC(C(=O)N3CCN(C)CC3)C2)cc1 (stereo not drawn) | -0.92%
29 | Cc1cc(F)ccc1NC(=S)NCCc1ccccc1 | -8.4%
30 | Cc1ccc(-c2noc(CC(c3ccccc3)c3ccccc3)n2)cc1 | 34.4% (active)
31 | O=C(CSc1ccc(/C=N/NC(=O)c2cccc(F)c2)o1)Nc1ccccc1 | 6.13%
32 | CCCCNc1ccc(C(=O)Nc2cccc(C)n2)cc1[N+](=O)[O-] | -6.29%
33 | Cc1ccc(C(=O)Cn2cc([N+](=O)[O-])nc2C)cc1 | 1.83%
34 | O=C(C[n+]1ccc2c(c1)nnn2-c1ccccc1)c1ccc(Cl)cc1 | 0%
35 | Cc1cccn2c(=O)c3cc(C(=O)NCCN4CCOCC4)c(=N)n(Cc4cccnc4)c3nc12 | 7.09%
36 | O=C(c1cccc(-n2cccc2)c1)N1CCN(S(=O)(=O)c2ccc(F)cc2)CC1 | 14.4%
37 | CC(C)(C)NC(=O)C(c1ccncc1)N(C(=O)CNC(=O)c1ccco1)c1ccc2c(c1)OCO2 (stereo not drawn) | 35% (active)
38 | O=C(COc1ccccc1Cl)N1CCCCCCC1 | 5.5%
39 | Cc1cc(N2CCOCC2)nc(-c2ccc(Br)cc2)n1 | -2.46%
40 | CN(C)c1ccc(N/C=C/C(=O)C(F)(F)F)cc1 | 29.1% (active)
41 | COc1ccc(Nc2cc(Sc3ccc(OC)cc3)ncn2)cc1 | 2.95%
42 | Cc1cc(C)c(S(=O)(=O)Nc2c(C)n(C)n(-c3ccccc3)c2=O)cc1[N+](=O)[O-] | 1.79%
43 | Cn1cncc1COC(=O)c1ccc(Cl)cc1 | -13.9%
44 | CCOC(=O)N1CCN(S(=O)(=O)c2ccc(Br)cc2)CC1 | -5.88%
45 | COc1cccc(NC(=S)NCCCN2CCOCC2)c1 | -6.09%
46 | N=c1c2c3c(sc2ncn1N)CCCCC3 | -3.67%
47 | CCCN1C2CCCC1CC(NC(=O)c1cccc(OC)c1)C2 (stereo not drawn) | -5.08%
48 | O=C1C(=O)N(CCCO)C(c2ccccc2)/C1=C(\O)c1ccc(Br)cc1 (stereo not drawn) | -0.04%

Row | SMILES | inhibition
49 | CC(C)c1nc2sc3c(c2c(=O)n1N)CC(C)(C)OC3 | -0.21%
50 | O=C(Oc1ccc(Br)cc1C(=S)N1CCOCC1)c1cccc([N+](=O)[O-])c1 | 36.5% (active)
51 | CCN(c1cccc(C)c1)S(=O)(=O)c1ccc(-c2coc(C)n2)cc1 | -0.79%
52 | CCOC(=O)c1c(-c2ccccc2)oc2cc(Br)c(O)c(C=O)c12 | 28.4% (active)
53 | Cc1ccc(C)c(NC(=S)NNC(=S)Nc2ccc(C(C)C)cc2)c1 | 3.44%
54 | COc1cc(/C=N/NC(=S)Nc2cccnc2)cc(OC)c1O | 44.8% (active)
55 | O=S(=O)(c1ccc(Br)cc1)c1nc(-c2ccccc2)oc1N1CCOCC1 | -11.7%
56 | Cc1nnc(SCC(=O)NC2CCCC2)s1 | 5.86%
57 | CN(CC(=O)NCCN1CCOCC1)S(=O)(=O)c1ccc(F)cc1 | -0.36%
58 | COc1cc(/C=N/Nc2nc3ccccc3s2)ccc1O | 4.41%
59 | COc1cc(C2C(C(=O)c3ccco3)=C(O)C(=O)N2c2cc(C)on2)ccc1OCc1ccccc1 (stereo not drawn) | 1.75%
60 | COc1ccc(NC(=S)N2CCCC(CO)C2)c(OC)c1 (stereo not drawn) | 1.11%
61 | CC(C)(C)C(=O)OCc1nc(-c2ccc(O)c(O)c2)cs1 | 58.2% (active)
62 | COc1ccc(/C(O)=C2\C(=O)C(=O)N(Cc3ccco3)C2c2ccc(OC)cc2OC)cc1 (stereo not drawn) | 8.22%
63 | Cc1ccccc1Nc1nnc(SCC(=O)c2cc3ccccc3o2)s1 | 28.2% (active)
64 | O=C(CN1CCN(c2ccccc2)CC1)Nc1ccc(F)cc1 | -1.61%
65 | CCCC(C)NC(=O)C1CCN(C(=O)C2CC(=O)N(c3ccc(C)cc3)C2)CC1 (stereo not drawn) | -1.18%
66 | COCCn1c(SCc2nnc(-c3ccc(OC)c(OC)c3)o2)nc2sc3c(c2c1=O)CCC3 | -13.2%
67 | O=C1C2C3C=CC(C4CC34)C2C(=O)N1/N=C/c1ccc(-c2ccccc2[N+](=O)[O-])o1 (stereo not drawn) | -5.14%
68 | Cc1ccc(N2C(=O)C3C4C=CC(CC4)C3C2=O)cc1Br (stereo not drawn) | -1.4%
69 | Cc1cccc(C(=O)NNC(=O)CSc2nnc(C(C)C)n2C)c1 | -1.87%
70 | Cn1c(=O)[nH]c(=O)c2c1[nH]c(=S)n2Cc1ccccc1 | 51.6% (active)
71 | NNc1nc2c(Cl)cccc2s1 | 28.1% (active)
72 | O=C(CSc1ncn[nH]1)N/N=C/c1ccc(F)cc1 | 21.1%

Row | SMILES | inhibition
73 | CC(=O)NS(=O)(=O)c1ccc2c(c1)Cc1cc(S(=O)(=O)NC(C)=O)ccc1-2 | 10.3%
74 | O=C(CN1CCN(c2ccc(O)cc2)CC1)Nc1cc(S(=O)(=O)N2CCOCC2)ccc1Cl | 30.2% (active)
75 | CCn1c(CSCc2c(Cl)cccc2Cl)n[nH]c1=S | 14.7%
76 | Cn1c2ccc(F)cc2c2nnc(NN)nc21 | 30.3% (active)
77 | CCn1c(SCC(=O)NNC(=O)c2ccc(OC)cc2)nnc1C(C)C | 4.07%
78 | COc1ccc(CCNC(=O)c2ccc(CS(=O)(=O)c3ccc(Br)cc3)o2)cc1OC | -0.17%
79 | COc1ccc2nc(Nc3nc(-c4ccncc4)cs3)sc2c1 | -1.76%
80 | CCOc1ccccc1N1C(=O)CC(Sc2nccc(C)n2)C1=O (stereo not drawn) | -4.13%
81 | COc1ccc(C(=O)NNC(=S)NC(=O)c2ccccc2)cc1 | 8.59%
82 | CCOC(=O)NNc1cc(C(F)(F)F)ccn1 | 49.5% (active)
83 | O=C(CCC1CCN(C(=O)c2cccc(Cl)c2F)CC1)Nc1ccccc1 | 4.45%
84 | O=C1c2cccc3c([N+](=O)[O-])ccc(c23)C(=O)N1CC1CCCO1 (stereo not drawn) | 4.32%
85 | Cc1c(C)c(C)c2[nH]c(=S)[nH]c2c1C | -2.04%
86 | COc1cccc(NC(=O)N2CCC(NC(=O)C(Cc3cccc(C)c3)NC(C)=O)CC2)c1 (stereo not drawn) | -1.52%
87 | Cc1ccc(CCC(=O)Nc2ncc(Cc3cc(Cl)ccc3Cl)s2)o1 | -7.4%
88 | CC(=O)Oc1ccc(N(C(C)=O)S(=O)(=O)c2ccc3ccccc3c2)cc1Br | -1.42%
89 | CCN1CCN(c2cc3nc(C)n(Cc4ccccc4)c(=O)c3cc2NC(=O)c2ccccc2F)CC1 | -2.2%
90 | CCOC(=O)[C@@H]1[C@H]2COc3cc(OC)ccc3[C@@H]2N2C(=O)N(c3cccc(C)c3)C(=O)[C@@]12C | -13.2%
91 | CN(C)c1ccc(C(CC(=O)O)C(=O)O)cc1 (stereo not drawn) | 33.2% (active)
92 | O=C(CN1C(=O)CSC1=O)N1CCCC(Nc2ccc(F)cc2)C1 (stereo not drawn) | -12.5%
93 | O=C(CSc1nc2cccnc2n1Cc1ccccc1)N1CCc2ccccc21 | -2.92%

Source: PubChem BioAssay AID1822 (The Scripps Research Institute Molecular Screening Center, 2009)
